This is part of a sample that, as a whole, favours compounds with a hit. Of some 83,000 tested, about 20% had one in any assay.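 The endpoint reported here, percent growth, reads 100 for growth as untreated, 0 for no net growth and -100 for all cells dead.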 Active and inactive are the calls of the source. How the source made its calls: active means growth percent below 10; inactive means the rest.
Columns and labels:
Assay in all cases: NCI-60 one-dose screen, 48 h (100 = growth as untreated, 0 = no growth, -100 = all killed)
[1] = tested on: A549/ATCC NSCLC; details: 10 µM unless noted
[2] = tested on: 786-0 renal; details: 10 µM unless noted
[3] = tested on: SF-539 CNS; details: 10 µM unless noted
[4] = tested on: UACC-257 melanoma; details: 10 µM unless noted
[5] = tested on: M14 melanoma; details: 10 µM unless noted
[6] = tested on: HCT-15 colon; details: 10 µM
[7] = tested on: HT29 colon; details: 10 µM unless noted
[8] = tested on: UACC-62 melanoma; details: 10 µM unless noted
[9] = tested on: SK-MEL-28 melanoma; details: 10 µM unless noted
[10] = tested on: TK-10 renal; details: 10 µM unless noted
[11] = tested on: OVCAR-8 ovarian; details: 10 µM unless noted
[12] = tested on: OVCAR-5 ovarian; details: 10 µM unless noted
[13] = tested on: NCI/ADR-RES ovarian; details: 10 µM unless noted
[14] = tested on: BT-549 breast; details: 10 µM
[15] = tested on: MCF7 breast; details: 10 µM unless noted
[16] = tested on: DU-145 prostate; details: 10 µM unless noted
[17] = tested on: SF-268 CNS; details: 10 µM unless noted
[18] = tested on: PC-3 prostate; details: 10 µM unless noted
[19] = tested on: HL-60(TB) leukemia; details: 10 µM unless noted
[20] = tested on: OVCAR-3 ovarian; details: 10 µM unless noted

Measured: growth

CC12CC[C@H](O)C=C1/C(=N/O)CC1C2CCC2(C)C1CC[C@@H]2O (stereo not given in full)
inactive: [1] 103% | [2] 80.1% | [3] 100% | [4] 111% | [5] 95.7% | [6] 97.9% | [7] 98% | [8] 94.3% | [9] 103% | [10] 102% | [11] 107% | [12] 96.2% | [13] 101% | [14] 85% | [15] 85.6%

COc1cc(C2CC(=O)Nc3nc(N)[se]c32)c(OC)c2c1OCO2 (stereo not given)
inactive: [1] 58.9% | [2] 105% | [16] 103% | [17] 107% | [3] 91% | [4] 116% | [5] 85.1% | [6] 101% | [7] 98.5% | [18] 51.6% | [8] 99.3% | [9] 104% | [10] 109% | [19] 84.4% | [11] 104% | [12] 108% | [20] 114% | [13] 109% | [14] 101% | [15] 94.1%

Oc1c(Br)cc(Br)cc1Br.[Cu+2]
inactive: [1] 98% | [2] 115% | [16] 108% | [17] 105% | [3] 107% | [4] 101% | [5] 103% | [6] 108% | [7] 104% | [18] 103% | [8] 109% | [9] 101% | [10] 117% | [19] 87.9% | [11] 103% | [12] 120% | [20] 109% | [13] 105% | [14] 122% | [15] 101%
